Source: article PMC12136788
Over roughly 5,800 sequences, “enrichment r” has its median near 0.68; the highest 2% begin near 11. Not all results are given here.

T1: UNK ZnF1-6 (called full-length) (human, UniProt Q9C0B0 30-357)
T1 sequence: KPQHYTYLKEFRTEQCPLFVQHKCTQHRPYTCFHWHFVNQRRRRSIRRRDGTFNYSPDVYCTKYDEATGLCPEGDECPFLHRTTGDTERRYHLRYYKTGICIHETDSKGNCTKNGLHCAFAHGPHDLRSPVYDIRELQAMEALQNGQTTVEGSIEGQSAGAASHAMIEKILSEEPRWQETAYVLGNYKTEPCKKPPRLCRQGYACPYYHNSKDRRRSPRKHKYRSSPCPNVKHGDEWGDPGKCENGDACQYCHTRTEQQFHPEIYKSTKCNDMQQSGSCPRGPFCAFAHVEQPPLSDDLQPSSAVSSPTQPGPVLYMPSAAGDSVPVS

B1: chr9:34635388:34635489:-|3pUTR|ENSG00000147955|msi1|total|mutant (ssRNA)
RNA: GGGAGUUCUACAGUCCGACGAUCGGGAUAUCCAUGCUUAUGUAUCCAAACACAGAGACCCAUGGGAACAAAUGAGACACAUACCGAUACUGAGACCUGUGUGUACAGCCGGACCAUGCACUCACACCCAUCUGGAGAGGGAGCCAACAGAGGAUUGAGCAUCA
B2: chr1:16124655:16124788:-|3pUTR|ENSG00000142627|msi1|total|mutant (ssRNA)
RNA: GGGAGUUCUACAGUCCGACGAUCAGACUGUGAACUUGACUGGGUGAGACCCAAAGCGGUCCCUGUCCCUCCCGUGCCUUCUUCCGACCCUCGGGCCCCAUCCUCAUCCCUGACUGGCCAAACCCUUGCUUUCCUGGGCCUUUGCAACAGAGGAUUGAGCAUCA
B3: ENSG00000070961:be:win_2401|CDS|ENSG00000070961|bound_else_gene|NA|bound_elsewhere_windowed (ssRNA)
RNA: GGGAGUUCUACAGUCCGACGAUCGAUGGCCCAGCACUAAAGAAAGCAGAUGUUGGAUUUGCAAUGGGUAUUGCUGGAACUGAUGUAGCUAAAGAAGCAUCCGAUAUUAUUCUCACAGAUGACAACUUUACAAGCAUUGUUAAACAACAGAGGAUUGAGCAUCA
B4: chr1:6592219:6592320:-|3pUTR|ENSG00000162413|unk|total|mutant (ssRNA)
RNA: GGGAGUUCUACAGUCCGACGAUCCCCAAAGCCGCCUUGGCUUGAGUUUUUGUCCUUGCCUCCUUUUCCGAGAAGAGGGCAUUCCGACUGCAUUUUCCUGGUUAAAGAAGGUUAAAGCAAAUGUUUAUUGCCUUUUCCCGUGAACAACAGAGGAUUGAGCAUCA
B5: ENSG00000168297:stop:overlap|stop_codon|ENSG00000168297|stop_codon|NA|stop_codon (ssRNA)
RNA: GGGAGUUCUACAGUCCGACGAUCCUGGGGCCAGCUCACCUCUCACGUCCCCGUCAUCGCCAACUCCACCCUCUACAUCAGGUUAGUGAUGGAGUAAAGUGACAUGCCACCUUCCUGUCCGCCAACAGGAGGAGCGGGCUGUGCCAACAGAGGAUUGAGCAUCA
B6: chr22:40826605:40826706:-|CDS|ENSG00000100380|unk|total|mutant (ssRNA)
RNA: GGGAGUUCUACAGUCCGACGAUCCACCAAAUUACAGGUCUAAAUAAGAGAUGGAAUUCCGGAUAAUAAACUUACUGACCCAGCCGGACACUUUUUAAAUACUAAUGAACCCUUUCUUUUCAGGAUCCAGAAGUUAUGGUGGCUCAACAGAGGAUUGAGCAUCA
B7: ENSG00000143373:stop:overlap|stop_codon|ENSG00000143373|stop_codon|NA|stop_codon (ssRNA)
RNA: GGGAGUUCUACAGUCCGACGAUCACUUCCGCACGCAUGGCAUGGCGUUCAUCAGGGCUCGGCAGGGGGCUGUUGGGGACAACUAGUCUCCAAGGCCUGGGACUGACCAGCCCCUUCCUCUUGGAGCCUGGUUUUCCCUACUGCCAACAGAGGAUUGAGCAUCA
B8: ENSG00000136451:be:win_2201|3pUTR|ENSG00000136451|bound_else_gene|NA|bound_elsewhere_windowed (ssRNA)
RNA: GGGAGUUCUACAGUCCGACGAUCAUUGUGACCUGAUAUUUGGAGAUGUAAAUAUUGCUCAGCAUAUUAAUCCCGAUGGAAUAUAGCAUUGUAGUUGACUUUUUAAAAAAAAAAAAAAUUUAAAAAAAAUCUACAAAUUGUGUUCAACAGAGGAUUGAGCAUCA
B9: chr3:11298707:11298833:+|CDS|ENSG00000197548|unk|total|mutant (ssRNA)
RNA: GGGAGUUCUACAGUCCGACGAUCAUAAUGGCGGCAGCUACGGGGGAUCCUGGACUCUCUAAACUGCAGUUUGCCCCUUUCCGCCGUGCCUUGGAUGUUGGGUUUUGGCAUGAGUUGACCCAGAAGAAGCUGAACGAGUAUCGGCAACAGAGGAUUGAGCAUCA
B10: chrX:15345595:15346132:-|three_prime_utr|ENSG00000165197|control|control|control (ssRNA)
RNA: GGGAGUUCUACAGUCCGACGAUCCAGACCAACCUUCCAUUCACACCAGCUAAGGAGUCCCUGGUUCAUUGAUGGAUGUCUUCUAGCUGCAGAUGCCUCUGCGCACCAAGGAAUGGAGAGGAGGGGACCCAUGUAAUCCUUUUGCAACAGAGGAUUGAGCAUCA
B11: chrX:65741840:65741941:+|3pUTR|ENSG00000147065|msi1|FALSE|unique (ssRNA)
RNA: GGGAGUUCUACAGUCCGACGAUCAAAUUGUUUUUGGAGGGGUUUAUGCUCAAUCCAUGUUCUAUUUCAGUGCCAAUAAAAUUUAGGAAGACUUCACAGUGACUCAAUCGUUCUUUGUGGUAUGAGUGGGUAGCUGUAAGAUAUCAACAGAGGAUUGAGCAUCA
B12: chr10:72011937:72012038:+|3pUTR|ENSG00000122863|msi1|total|mutant (ssRNA)
RNA: GGGAGUUCUACAGUCCGACGAUCCAUACACCGCAGGUGGUCACCGAGUUAUUUUCCAAAAGCUGAGGAACAUAAAGCAAAUUCCGGCUUUUGUCCUUCUGCAAUACAUGCACUUGAAAAUAAACAGAAAAGAGAUGUUUAAUACAACAGAGGAUUGAGCAUCA
B13: chr17:50110931:50111032:+|3pUTR|ENSG00000005882|unk|total|mutant (ssRNA)
RNA: GGGAGUUCUACAGUCCGACGAUCUGUGCCCAGACAUGUGUGCUCAGGGUGGCUUUCUCCCCCGGACCUUCUGUGUAUACCGUCCGUUUUAUAACCCUGAAUGCCCCCACCCUUCCCCUAAGCACACAGGGGUUAAAGCUGUGUCAACAGAGGAUUGAGCAUCA
B14: chr6:132588675:132589686:-|CDS|ENSG00000135569|control|control|control (ssRNA)
RNA: GGGAGUUCUACAGUCCGACGAUCUGCCAAGACCCUGGGCAUUGCUGUGGGCAUAUACCUCUUGUGCUGGCUGCCCUUCACCAUAGACACGAUGGUCGACAGCCUCCUUCACUUUAUCACACCCCCACUGGUCUUUGACAUCUUCAACAGAGGAUUGAGCAUCA

Target: T1, UNK ZnF1-6 (called full-length)
Test: nsRBNS (natural sequence RNA bind-n-seq); RBNS binding buffer (assumed for nsRBNS): 25 mM Tris pH 7.5, 150 mM KCl, 3 mM MgCl2, 0.01% Triton X-100, 500 ug/ml BSA, 20 U/ml SUPERase-In, 4 C; UNK is unkempt and MSI1 is Musashi-1; names of the RNAs are library labels; protein concentration not given here; high values mean tight binding

Binder	binding signal [enrichment R]
B1	0.886
B2	1.06
B3	0.531
B4	0.414
B5	1.05
B6	0.405
B7	0.569
B8	0.637
B9	0.839
B10	0.639
B11	0.698
B12	0.34
B13	1.06
B14	0.967
